Drawing on PubChem BioAssay AID2650 (Broad Institute, 2010), this text covers inhibition for 89 compounds.

Among all 320,000 compounds or so, about 320 (0.1%) were called active. This is one part of a sample in which actives are shown more often than they occur.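 The calls were made as follows: active = more than half of replicates show inhibition above 20%; inconclusive = some but at most half of replicates above 20% inhibition; inactive = no replicate shows inhibition above 20%.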

Glycogen synthase kinase-3 alpha (Homo sapiens), sequence (P49840 whole entry, looked up): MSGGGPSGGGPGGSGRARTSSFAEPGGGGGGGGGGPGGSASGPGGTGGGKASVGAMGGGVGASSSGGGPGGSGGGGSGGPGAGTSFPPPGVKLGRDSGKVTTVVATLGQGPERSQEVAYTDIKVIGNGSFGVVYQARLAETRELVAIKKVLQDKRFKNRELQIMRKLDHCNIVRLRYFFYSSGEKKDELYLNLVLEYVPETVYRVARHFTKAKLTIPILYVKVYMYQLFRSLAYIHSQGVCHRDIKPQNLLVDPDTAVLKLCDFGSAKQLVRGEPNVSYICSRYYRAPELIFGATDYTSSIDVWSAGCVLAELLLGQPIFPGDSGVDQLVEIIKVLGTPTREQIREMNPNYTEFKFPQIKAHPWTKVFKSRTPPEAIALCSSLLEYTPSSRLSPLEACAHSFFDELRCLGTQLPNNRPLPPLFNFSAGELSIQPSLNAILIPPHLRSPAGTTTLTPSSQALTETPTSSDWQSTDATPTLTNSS

This assay addresses Glycogen synthase kinase-3 alpha (Homo sapiens) (UniProt P49840). The experiment in a line: blockers of GSK3A enzyme activity – biochemical, luminescence, cell-free homogeneous, HTS, primary screen (AID 2650).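 Also: GST-tagged GSK-3 alpha with peptide substrate and 25 µM ATP; 0% = DMSO neutral wells and 100% = GW8510 positive control wells.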 Conditions: GSK-3 alpha kinase, ADP-Glo luminescence, 60 min; at 10 µM; stronger effect = higher value.
Take `O=S(N1CCCCCC1)C12CC3CC(CC(C3)C1)C2` (centres undefined): the inhibition is -2.72% (inactive).
For `CCC1Nc2ncnc(N3CCN(c4ccccc4)CC3)c2N(Cc2ccc(Cl)cc2)C1=O` (centres undefined) the value was -3.36% (inactive); for `CC(=O)c1cccc(OCC(=O)OCC(=O)Nc2cc(S(=O)(=O)N3CCCCC3)ccc2C)c1`, 2.43% (inactive); for `CN1C(=O)[C@H]2[C@@H](C3CC3)N3C(=O)CN(Cc4ccccc4)C(=O)[C@@]3(C)[C@H]2C1=O`, -0.57% (inactive).
For the compound `Cc1cc(/C=N/Nc2ccc([N+](=O)[O-])cn2)c(C)n1-c1cccc(C(=O)O)c1`, the inhibition is 26.6% (inactive).
`Cc1ccccc1N(C(=O)Cc1cccs1)C(C(=O)NC1CCCCC1)c1cn(C)nc1C` (centres undefined): the inhibition was -1.17% (inactive).
Then `CCc1ccccc1NC(=O)CSc1nnc(-c2ccncc2)o1`, with 0.246% (inactive); and `N#Cc1ccc(OCC(=O)NC(=O)NC2CCS(=O)(=O)C2)cc1` (centres undefined), with 0.468% (inactive).
For `COc1ccc(S(=O)(=O)N(C)C[C@H]2Oc3c(NC(=O)Nc4ccc5c(c4)OCO5)cccc3C(=O)N([C@H](C)CO)C[C@@H]2C)cc1` the value was -2.73% (inactive); for `Nc1nonc1-n1nnc(C(=O)N/N=C/c2ccccc2O)c1CN1CCCC1`, 49.8% (inactive).
For `OCCCNc1nc(-c2ccccc2)c2cc(Cl)ccc2n1` the value was 1.49% (inactive); for `O=C(CSc1nc2ccccc2c(=O)n1Cc1ccc(F)cc1)NCC1CCCO1` (centres undefined), -2.48% (inactive).
Regarding `Nn1c(SCC(=O)Nc2ccc3c(c2)CCC3)nnc1C1CC1`, the inhibition was -1.28% (inactive).
Then `O=C1CN(C(=O)COC(=O)/C=C/c2ccc(F)cc2)c2ccccc2N1`, with -0.211% (inactive); and `C=CCNc1nc(N)c([N+](=O)[O-])c(NC2CCCCC2)n1`, with 0.434% (inactive); and `CCOCC(=O)Nc1ncc(S(=O)(=O)c2ccc([N+](=O)[O-])cc2)s1`, with -1.6% (inactive).
For `O=C(CN(C(=O)c1nsc(Cl)c1Cl)c1cccc(F)c1)NC1CCCC1` the value was -1.81% (inactive); for `Cc1cc(C)c(S(=O)(=O)n2cc(C(C)C(N)C(=O)O)c3ccccc32)c(C)c1` (centres undefined), -2.93% (inactive).
Then `COc1ccc(N(C)C(=O)CCS(=O)(=O)c2cccc3nsnc23)cc1`, with -0.848% (inactive); and `COc1ccc(Cn2c(O)c(/C=C3/C=CC=N3)c(=O)[nH]c2=O)cc1`, with 0.739% (inactive); and `CC1CCCN(C(=O)CN2C(=O)c3ccccc3S2(=O)=O)C1` (centres undefined), with -0.713% (inactive).
For `COc1ccc2nc3n(c(=O)c2c1)-c1ccc(Cl)cc1C(=O)NC3Cc1ccccc1` (centres undefined), the inhibition is -2.35% (inactive).
Then `O=C(NCc1nnc(SCC(=O)N2CCC(Cc3ccccc3)CC2)o1)c1ccco1`, with -0.692% (inactive); and `O=C(O)C1CCCN(CCC=C(c2ccccc2)c2ccccc2)C1` (centres undefined), with -1.79% (inactive).
Consider `Cc1noc(C)c1NC(=O)Nc1cccc2c1O[C@H](CN(C)C(=O)Nc1ccccc1)[C@@H](C)CN([C@H](C)CO)C2=O`, for which the inhibition was -4.19% (inactive).
With `Cc1cc(C)nc(NS(=O)(=O)c2ccc(N3C(=O)C4CCCCC4C3=O)cc2)n1` (centres undefined), the inhibition was 1.53% (inactive).
For `O=C(CCNS(=O)(=O)c1ccc(Br)s1)NCc1ccccc1Cl` the value was 0.12% (inactive); for `CC1CN(c2nc(Nc3ccccc3)nc(N)c2[N+](=O)[O-])CC(C)O1` (centres undefined), 38.9% (inactive).
Then `O=C(NCCCN1CCCC1=O)C(=O)NCC1OCCN1S(=O)(=O)c1ccc(Br)cc1` (centres undefined), with -1.8% (inactive); and `NC1=NC[C@@H](Cc2ccc(O)cc2)N1CC1CCCCC1`, with 1.17% (inactive).
For `O=C(Nc1ccccn1)C1CCN(S(=O)(=O)c2ccccc2)CC1` the value was 3.28% (inactive); for `CC1=C(C(=O)OC2CCCCC2)C(c2ccccc2F)NC(=O)N1` (centres undefined), -2.54% (inactive).
Take `COc1ccc(Cn2c(C)c(C)c(C#N)c2NC(=O)Nc2ccc(F)cc2)cc1`: the inhibition was -1.46% (inactive).
For `Cc1c(OC(C)C(=O)NCC2CCC(C(=O)O)CC2)ccc2c1oc(=O)c1ccccc12` (centres undefined) the value was 2.24% (inactive); for `CC(C)(C)c1ccc(/C=C/C(=O)NCCCn2ccnc2)cc1`, 1.07% (inactive); for `O=C(CNC(=O)OCc1ccccc1)Oc1cc2oc(=O)cc(-c3ccccc3)c2cc1Cl`, -0.182% (inactive).
Then `CCOc1ccc(CCNC(=O)C(CC)n2nc(C)n3c(cc4sccc43)c2=O)cc1OCC` (centres undefined), with 8.43% (inactive); and `Cc1ccc(NS(=O)(=O)c2cn(C)c(=O)n(C)c2=O)c(C)c1`, with -0.792% (inactive).
For `CC(C)c1nnc(NC(=O)COC(=O)/C=C/c2ccc([N+](=O)[O-])cc2)s1` the value was 0.211% (inactive).
Turning to `Cc1cccc2sc(N(CCCN(C)C)C(=O)CCS(=O)(=O)c3ccccc3)nc12`, the inhibition was 1.84% (inactive).
Then `COC(=O)c1cc(CNC(=O)CC(C)c2ccccc2)ccc1OC` (centres undefined), with -0.449% (inactive); and `Cc1ccc(NC(=O)CN(C)C(=O)c2ccc(Cl)c(S(=O)(=O)NCc3ccco3)c2)cc1`, with -2.08% (inactive).
For the compound `O=C(O)CCCN1C(=O)C2C3c4ccccc4C(c4ccccc43)[C@@H]2C1=O` (some centres undefined), the inhibition is -1.27% (inactive).
Then `O=C(NCc1csc(-c2cccs2)n1)C1CC1`, with 0.318% (inactive); and `O=C(OCC1OC(Oc2ccc(O)cc2)C(O)C(O)C1O)c1ccccc1` (centres undefined), with 19.4% (inactive).
For `N#Cc1ccccc1CN1C(=O)S/C(=C/c2cccn2-c2cccc(C(=O)O)c2)C1=O` the value was 3.06% (inactive).
Then `COc1ccc(NC(=O)CN2C(=O)COc3ccc(S(=O)(=O)N4CCOCC4)cc32)c(OC)c1`, with -0.917% (inactive); and `COCCNc1nc(N)c([N+](=O)[O-])c(N2CCCCCC2)n1`, with 1.39% (inactive); and `CC(C)n1cnc2c(NCc3ccccc3)cc(N[C@@H](CO)Cc3ccccc3)cc21`, with -3.52% (inactive).
With `CC(c1ccco1)N(C(=O)c1ccc(S(=O)(=O)N2CCCCC2)cc1)c1ccccn1` (centres undefined), the inhibition is -1.32% (inactive).
For `CCCCCN(C(=O)NC(=O)Nc1ccccc1OC)S(C)(=O)=O` the value was -0.679% (inactive); for `CCC(C)NCCOCCOc1ccc(Br)cc1C` (centres undefined), -0.652% (inactive); for `Brc1ccc(/C=N/N2CCN(C3c4ccccc4-c4ccccc43)CC2)s1`, -1% (inactive).
`CCCn1c(N)c(N(CCOC)C(=O)C2CCCC2)c(=O)[nH]c1=O`: the inhibition was -0.139% (inactive).
Then `Cc1cc(C)c(C(=O)CSc2nc(C)cc(=O)[nH]2)c(C)c1`, with -3.36% (inactive).
As to `CC(C)(C)c1cc(CN2CCN(CCC#N)CC2)cc(C(C)(C)C)c1O`, the inhibition was -0.131% (inactive).
In the case of `COc1ccc2c(c1)O/C(=C\c1ccccc1O)C2=O`, the inhibition was -3.6% (inactive).
Then `NNC(=O)c1nnn(-c2nonc2N)c1CN1CCCC1`, with 23.2% (inactive); and `O=C(CN1CCN(c2ccc(O)cc2)CC1)NC1CCCc2ccccc21` (centres undefined), with -2.3% (inactive).
Then `CCOC(=O)c1ccccc1NC(=O)COC(=O)CCC(=O)N1CCOCC1`, with 8.47% (inactive); and `COc1ccc(S(=O)(=O)N2CCN(C(C)C(=O)Nc3ccc(C(C)C)cc3)CC2)cc1` (centres undefined), with 1.33% (inactive); and `O=C(c1ccccc1F)N(Cc1ccccc1)Cc1ccccc1`, with 0.121% (inactive).
Then `OCCC1CN(Cc2ccccc2-c2ccco2)CCN1Cc1ccsc1` (centres undefined), with -0.178% (inactive).
As to `CCNc1nc(N)nc(Oc2ccc(OCC)nn2)n1`, the inhibition was 3.16% (inactive).
For `CC(Sc1nc2cc(Cl)ccc2s1)C(=O)Nc1ccc2c(c1)OCO2` (centres undefined) the value was -2.34% (inactive); for `O=C(OCC1O[C@@H](OC(=O)c2cc(O)c(O)c(O)c2)[C@@H](OC(=O)c2cc(O)c(O)c(O)c2)[C@@H](OC(=O)c2cc(O)c(O)c(O)c2)[C@@H]1OC(=O)c1cc(O)c(O)c(O)c1)c1cc(O)c(O)c(O)c1` (some centres undefined), 57.5% (active).
For `CCCCOC(=O)Nc1sc2nc(C)cc(C)c2c1-n1cccc1`, the inhibition is 3.59% (inactive).
For `O=[N+]([O-])c1ccc(NCCCN2CCOCC2)c(Cl)c1` the value was -0.912% (inactive).
For `CCn1c(SC(C)C(=O)Nc2ccc(N3CCOCC3)cc2)nnc1-c1ccco1` (centres undefined) the value was -7.92% (inactive); for `CCCNC(=S)N1CCC(NC(=O)C23CC4CC(CC(C4)C2)C3)CC1`, -1.14% (inactive); for `Cc1c(Cl)cccc1NC(=O)NCc1ccc(C)n1C`, -2.74% (inactive).
For `COC(=O)[C@]1(Cc2ccccc2)N[C@H](CN(C)S(=O)(=O)c2ccc(F)cc2)[C@@H]2C(=O)N(Cc3ccccc3)C(=O)[C@@H]21` the value was -4.02% (inactive).
For the compound `COc1ccc(C(=O)NCc2ccccc2C)cc1S(=O)(=O)NC1CCCC1`, the inhibition was -2.96% (inactive).
Then `CC1CC(=NNC(=O)C2COc3ccccc3O2)CC(C)(C)C1` (centres undefined), with 0.373% (inactive); and `CCCN1C2=C(C(=O)CCC2)C(c2ccc(O)c(Br)c2)C2=C1CCCC2=O`, with 0.35% (inactive); and `COc1cc(OC)cc(-c2cc3ccc(F)cc3cn2)c1`, with -0.558% (inactive).
`CN(CC1CCCN(CCc2cccc(C(F)(F)F)c2)C1)C(=O)c1ccc2nc[nH]c2c1` (centres undefined): the inhibition is 2.9% (inactive).
Then `Oc1ccc(-c2nnc(Nc3ccccc3)c3ccccc23)cc1`, with 0.551% (inactive); and `CC(=O)N1CC(=O)N(CC(=O)Nc2ccc(Br)cc2)C1=S`, with 2.4% (inactive); and `COc1cc2c(cc1OC)CC1(CCCCC1)N=C2`, with 0.717% (inactive).
For `Cn1c(=O)c2[nH]c(NCC3CCCO3)nc2n(-c2ccccc2)c1=O` (centres undefined) the value was 53.4% (active); for `CCCOc1ccc(Cc2c(O)nc(N)[nH]c2=O)cc1C`, -0.849% (inactive).
For `O=C1c2ccccc2C2=Nc3ccccc3SC(c3ccccc3F)C12` (centres undefined) the value was -0.696% (inactive); for `CC1CCCCC1NC(=O)CCS(=O)(=O)c1cccc2nonc12` (centres undefined), -1.36% (inactive).
For the compound `CCCC1NC(=S)NC(C)=C1C(C)=O` (centres undefined), the inhibition is -1.05% (inactive).
For `O=S(=O)(NC1CC2CCC1C2)c1ccc(Cl)cc1` (centres undefined) the value was -0.939% (inactive); for `Nc1nc(NCCCN2CCOCC2)nc(Nc2ccccc2)c1[N+](=O)[O-]`, 90.9% (active); for `CCn1c(SC)nc(O)c(C(c2ccc(OC)c(O)c2)c2c(O)nc(SC)n(CC)c2=O)c1=O`, -6.95% (inactive).
For `Cc1ccc(-n2c(C)cc(/C=N/Nc3ccc([N+](=O)[O-])cn3)c2C)c(C)c1` the value was 0.104% (inactive).
